The target in test [1] is Sphingosine kinase 1 (Homo sapiens) (UniProt Q9NYA1). Conditions: at 1 µM.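 Further: mean SPHK1 inhibition value reported from the GSK PKIS kinase panel screen.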
The target of test [2] is T1, Sphingosine kinase 2 (Homo sapiens) (UniProt Q9NRA0).
T1 sequence (whole entry): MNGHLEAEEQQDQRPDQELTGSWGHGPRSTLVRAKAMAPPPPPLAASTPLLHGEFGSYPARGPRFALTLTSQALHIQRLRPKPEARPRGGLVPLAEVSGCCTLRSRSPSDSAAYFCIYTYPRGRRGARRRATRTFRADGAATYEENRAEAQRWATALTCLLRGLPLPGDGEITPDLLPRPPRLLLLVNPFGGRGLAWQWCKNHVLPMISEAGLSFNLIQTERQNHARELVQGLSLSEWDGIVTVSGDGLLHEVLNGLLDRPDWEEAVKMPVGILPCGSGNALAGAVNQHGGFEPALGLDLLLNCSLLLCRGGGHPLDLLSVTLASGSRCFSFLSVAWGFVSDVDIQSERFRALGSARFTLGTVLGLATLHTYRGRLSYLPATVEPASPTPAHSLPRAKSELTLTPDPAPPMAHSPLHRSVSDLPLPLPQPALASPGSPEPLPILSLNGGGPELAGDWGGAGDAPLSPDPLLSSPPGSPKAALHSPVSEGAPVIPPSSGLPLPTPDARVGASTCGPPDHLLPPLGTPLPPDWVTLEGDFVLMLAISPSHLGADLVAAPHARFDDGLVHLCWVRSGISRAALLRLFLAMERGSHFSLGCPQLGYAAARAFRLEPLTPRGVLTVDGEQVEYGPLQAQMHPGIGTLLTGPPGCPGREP
As to conditions: at 0.1 µM.

The target in test [3] is T1, Sphingosine kinase 2 (Homo sapiens). Conditions: at 1 µM.
Test [4] concerns the target Casein kinase II subunit alpha (Homo sapiens) (UniProt P68400). As to conditions: at 0.1 µM.
The target is the same in test [5]. Conditions: at 1 µM.
For test [6], the target named is T2, Inhibitor of nuclear factor kappa-B kinase subunit alpha (Homo sapiens) (UniProt O15111).
T2 sequence (whole entry): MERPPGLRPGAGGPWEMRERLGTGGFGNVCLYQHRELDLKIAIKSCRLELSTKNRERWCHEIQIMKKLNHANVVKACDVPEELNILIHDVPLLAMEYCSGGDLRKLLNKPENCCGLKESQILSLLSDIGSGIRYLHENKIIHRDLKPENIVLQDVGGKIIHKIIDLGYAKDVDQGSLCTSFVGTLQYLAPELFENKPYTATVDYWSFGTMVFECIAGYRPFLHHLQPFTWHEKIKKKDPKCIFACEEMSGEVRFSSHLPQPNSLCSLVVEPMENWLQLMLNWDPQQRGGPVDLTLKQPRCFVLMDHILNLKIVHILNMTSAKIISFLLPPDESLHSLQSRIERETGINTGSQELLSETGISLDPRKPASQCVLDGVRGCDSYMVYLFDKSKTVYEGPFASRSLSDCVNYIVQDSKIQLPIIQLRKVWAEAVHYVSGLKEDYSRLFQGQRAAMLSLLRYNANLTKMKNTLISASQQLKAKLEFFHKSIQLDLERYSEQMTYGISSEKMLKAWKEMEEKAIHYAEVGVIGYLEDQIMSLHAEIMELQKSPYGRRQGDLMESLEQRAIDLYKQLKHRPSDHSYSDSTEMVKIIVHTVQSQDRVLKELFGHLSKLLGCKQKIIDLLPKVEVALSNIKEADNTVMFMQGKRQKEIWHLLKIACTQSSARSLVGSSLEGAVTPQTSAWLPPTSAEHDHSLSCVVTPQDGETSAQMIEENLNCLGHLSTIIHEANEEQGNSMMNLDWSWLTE
As to conditions: at 0.1 µM.

The target of test [7] is T2, Inhibitor of nuclear factor kappa-B kinase subunit alpha (Homo sapiens). Conditions: at 1 µM.
Test [8] deals with T3, Inhibitor of nuclear factor kappa-B kinase subunit beta (Homo sapiens) (UniProt O14920).
T3 sequence (whole entry): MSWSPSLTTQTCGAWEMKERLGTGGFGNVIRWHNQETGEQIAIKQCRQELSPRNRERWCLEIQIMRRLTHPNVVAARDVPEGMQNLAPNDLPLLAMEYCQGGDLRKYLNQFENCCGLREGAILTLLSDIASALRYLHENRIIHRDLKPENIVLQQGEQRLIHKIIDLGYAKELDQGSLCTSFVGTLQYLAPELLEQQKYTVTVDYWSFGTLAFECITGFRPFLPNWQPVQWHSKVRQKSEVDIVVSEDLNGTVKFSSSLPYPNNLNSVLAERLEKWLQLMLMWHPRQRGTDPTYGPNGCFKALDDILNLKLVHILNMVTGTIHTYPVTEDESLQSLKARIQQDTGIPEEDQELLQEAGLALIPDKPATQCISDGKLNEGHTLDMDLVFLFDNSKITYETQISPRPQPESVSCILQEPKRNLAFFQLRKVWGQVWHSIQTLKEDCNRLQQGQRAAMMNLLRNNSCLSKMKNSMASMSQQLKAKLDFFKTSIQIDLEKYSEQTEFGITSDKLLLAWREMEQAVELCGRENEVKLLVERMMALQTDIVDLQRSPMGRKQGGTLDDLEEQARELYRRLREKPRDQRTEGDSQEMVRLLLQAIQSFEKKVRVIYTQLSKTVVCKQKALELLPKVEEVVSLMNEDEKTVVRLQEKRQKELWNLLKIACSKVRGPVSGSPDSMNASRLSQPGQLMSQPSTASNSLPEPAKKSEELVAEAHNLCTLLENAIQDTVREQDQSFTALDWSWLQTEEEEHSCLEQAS
Conditions: at 0.1 µM.

In test [9] the target is T3, Inhibitor of nuclear factor kappa-B kinase subunit beta (Homo sapiens). Conditions: at 1 µM.
The target of test [10] is T4, Inhibitor of nuclear factor kappa-B kinase subunit epsilon (Homo sapiens) (UniProt Q14164).
T4 sequence (whole entry): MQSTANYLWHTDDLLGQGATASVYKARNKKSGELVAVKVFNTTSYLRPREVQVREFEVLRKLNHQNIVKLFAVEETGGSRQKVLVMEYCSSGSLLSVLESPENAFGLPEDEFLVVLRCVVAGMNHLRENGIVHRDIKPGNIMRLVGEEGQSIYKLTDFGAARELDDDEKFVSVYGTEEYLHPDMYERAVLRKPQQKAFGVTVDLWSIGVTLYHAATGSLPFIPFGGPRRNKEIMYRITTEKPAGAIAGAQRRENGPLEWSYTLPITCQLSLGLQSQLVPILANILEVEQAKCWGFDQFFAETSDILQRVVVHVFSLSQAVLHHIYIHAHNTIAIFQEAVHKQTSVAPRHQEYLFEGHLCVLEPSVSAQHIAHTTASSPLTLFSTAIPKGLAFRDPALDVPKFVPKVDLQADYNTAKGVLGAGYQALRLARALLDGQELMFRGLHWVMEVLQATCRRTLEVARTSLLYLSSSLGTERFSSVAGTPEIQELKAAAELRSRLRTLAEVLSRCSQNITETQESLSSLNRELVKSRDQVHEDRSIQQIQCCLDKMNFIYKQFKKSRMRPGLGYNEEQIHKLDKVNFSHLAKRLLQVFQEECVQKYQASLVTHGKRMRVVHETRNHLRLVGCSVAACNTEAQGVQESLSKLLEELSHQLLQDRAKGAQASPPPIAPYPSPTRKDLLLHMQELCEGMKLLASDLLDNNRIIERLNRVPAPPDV
As to conditions: at 0.1 µM.

Test [11] has as its target T4, Inhibitor of nuclear factor kappa-B kinase subunit epsilon (Homo sapiens). Conditions: at 1 µM.
Test [12] addresses T5, Serine/threonine-protein kinase Nek1 (Homo sapiens) (UniProt Q96PY6).
T5 sequence (whole entry): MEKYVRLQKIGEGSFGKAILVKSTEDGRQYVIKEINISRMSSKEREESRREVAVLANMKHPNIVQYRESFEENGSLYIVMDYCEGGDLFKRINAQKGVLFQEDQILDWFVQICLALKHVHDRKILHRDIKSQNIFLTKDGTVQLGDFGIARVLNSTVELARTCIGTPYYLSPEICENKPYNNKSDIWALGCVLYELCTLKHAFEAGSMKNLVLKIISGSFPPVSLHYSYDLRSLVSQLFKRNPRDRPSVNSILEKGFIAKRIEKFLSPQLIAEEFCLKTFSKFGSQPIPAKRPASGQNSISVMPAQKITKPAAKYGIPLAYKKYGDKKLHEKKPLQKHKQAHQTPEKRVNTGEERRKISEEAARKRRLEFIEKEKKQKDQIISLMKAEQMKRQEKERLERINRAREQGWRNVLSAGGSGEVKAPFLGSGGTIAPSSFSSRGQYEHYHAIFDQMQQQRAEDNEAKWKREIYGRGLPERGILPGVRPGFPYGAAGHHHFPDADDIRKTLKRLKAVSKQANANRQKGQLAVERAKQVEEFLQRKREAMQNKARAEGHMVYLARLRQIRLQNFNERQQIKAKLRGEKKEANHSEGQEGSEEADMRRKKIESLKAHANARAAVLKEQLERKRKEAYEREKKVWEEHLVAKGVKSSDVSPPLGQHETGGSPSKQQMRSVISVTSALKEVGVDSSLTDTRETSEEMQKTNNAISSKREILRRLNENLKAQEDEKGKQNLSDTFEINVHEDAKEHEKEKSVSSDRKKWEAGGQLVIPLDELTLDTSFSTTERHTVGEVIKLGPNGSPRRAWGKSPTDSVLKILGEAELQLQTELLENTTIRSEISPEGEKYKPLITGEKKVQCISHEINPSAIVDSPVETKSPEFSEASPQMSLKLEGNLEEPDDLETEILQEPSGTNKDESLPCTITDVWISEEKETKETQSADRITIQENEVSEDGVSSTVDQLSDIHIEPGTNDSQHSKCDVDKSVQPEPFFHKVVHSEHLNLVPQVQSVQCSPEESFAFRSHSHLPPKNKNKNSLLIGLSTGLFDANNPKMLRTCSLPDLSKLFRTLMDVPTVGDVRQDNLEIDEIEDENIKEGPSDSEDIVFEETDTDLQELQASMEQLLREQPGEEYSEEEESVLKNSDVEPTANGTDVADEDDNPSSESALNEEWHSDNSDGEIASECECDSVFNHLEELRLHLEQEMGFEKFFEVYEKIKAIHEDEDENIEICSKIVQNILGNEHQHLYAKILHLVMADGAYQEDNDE
Conditions: at 0.1 µM.

For test [13], the target named is T5, Serine/threonine-protein kinase Nek1 (Homo sapiens). As to conditions: at 1 µM.
Test [14] deals with T6, Serine/threonine-protein kinase Nek2 (Homo sapiens) (UniProt P51955).
T6 sequence (whole entry): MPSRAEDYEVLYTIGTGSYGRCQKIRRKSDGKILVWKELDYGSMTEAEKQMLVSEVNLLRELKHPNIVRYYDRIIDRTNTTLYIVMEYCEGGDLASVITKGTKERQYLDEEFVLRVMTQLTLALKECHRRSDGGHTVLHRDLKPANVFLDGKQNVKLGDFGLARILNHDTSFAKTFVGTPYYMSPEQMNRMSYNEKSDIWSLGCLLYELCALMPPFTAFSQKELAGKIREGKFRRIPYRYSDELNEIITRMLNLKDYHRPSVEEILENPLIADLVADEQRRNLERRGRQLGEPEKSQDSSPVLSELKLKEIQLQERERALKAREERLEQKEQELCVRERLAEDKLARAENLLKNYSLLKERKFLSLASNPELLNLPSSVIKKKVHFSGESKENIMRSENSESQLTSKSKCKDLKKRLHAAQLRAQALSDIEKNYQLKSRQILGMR
Conditions: at 0.1 µM.

Test [15] has as its target T6, Serine/threonine-protein kinase Nek2 (Homo sapiens). Conditions: at 1 µM.
Test [16] deals with Serine/threonine-protein kinase Nek6 (Homo sapiens) (UniProt Q9HC98). As to conditions: at 0.1 µM.
Chain of Serine/threonine-protein kinase Nek6 (Homo sapiens) (Q9HC98 whole entry): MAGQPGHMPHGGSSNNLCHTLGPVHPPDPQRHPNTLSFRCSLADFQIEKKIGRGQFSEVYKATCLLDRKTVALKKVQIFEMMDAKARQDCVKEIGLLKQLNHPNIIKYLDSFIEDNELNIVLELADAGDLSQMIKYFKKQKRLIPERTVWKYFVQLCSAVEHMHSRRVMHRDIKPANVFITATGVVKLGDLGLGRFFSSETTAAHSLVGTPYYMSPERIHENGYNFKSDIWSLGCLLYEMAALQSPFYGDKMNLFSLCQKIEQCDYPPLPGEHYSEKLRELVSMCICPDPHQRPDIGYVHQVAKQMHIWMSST
Test [17] has the same target. Conditions: at 1 µM.
The target of test [18] is Serine/threonine-protein kinase Nek7 (Homo sapiens) (UniProt Q8TDX7). As to conditions: at 0.1 µM.
Chain of Serine/threonine-protein kinase Nek7 (Homo sapiens) (Q8TDX7 whole entry, looked up): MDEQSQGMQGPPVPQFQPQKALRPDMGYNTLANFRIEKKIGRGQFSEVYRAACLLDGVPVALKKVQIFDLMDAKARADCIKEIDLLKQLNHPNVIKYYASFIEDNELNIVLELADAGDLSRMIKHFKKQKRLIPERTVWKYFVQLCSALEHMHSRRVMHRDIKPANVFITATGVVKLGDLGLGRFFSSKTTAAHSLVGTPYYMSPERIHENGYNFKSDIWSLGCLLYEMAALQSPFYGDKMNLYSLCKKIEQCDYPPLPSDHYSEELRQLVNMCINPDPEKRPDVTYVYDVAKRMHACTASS
For test [19] the target is unchanged. Conditions: at 1 µM.
Test [20] addresses T7, Serine/threonine-protein kinase Nek9 (Homo sapiens) (UniProt Q8TD19).
T7 sequence (whole entry): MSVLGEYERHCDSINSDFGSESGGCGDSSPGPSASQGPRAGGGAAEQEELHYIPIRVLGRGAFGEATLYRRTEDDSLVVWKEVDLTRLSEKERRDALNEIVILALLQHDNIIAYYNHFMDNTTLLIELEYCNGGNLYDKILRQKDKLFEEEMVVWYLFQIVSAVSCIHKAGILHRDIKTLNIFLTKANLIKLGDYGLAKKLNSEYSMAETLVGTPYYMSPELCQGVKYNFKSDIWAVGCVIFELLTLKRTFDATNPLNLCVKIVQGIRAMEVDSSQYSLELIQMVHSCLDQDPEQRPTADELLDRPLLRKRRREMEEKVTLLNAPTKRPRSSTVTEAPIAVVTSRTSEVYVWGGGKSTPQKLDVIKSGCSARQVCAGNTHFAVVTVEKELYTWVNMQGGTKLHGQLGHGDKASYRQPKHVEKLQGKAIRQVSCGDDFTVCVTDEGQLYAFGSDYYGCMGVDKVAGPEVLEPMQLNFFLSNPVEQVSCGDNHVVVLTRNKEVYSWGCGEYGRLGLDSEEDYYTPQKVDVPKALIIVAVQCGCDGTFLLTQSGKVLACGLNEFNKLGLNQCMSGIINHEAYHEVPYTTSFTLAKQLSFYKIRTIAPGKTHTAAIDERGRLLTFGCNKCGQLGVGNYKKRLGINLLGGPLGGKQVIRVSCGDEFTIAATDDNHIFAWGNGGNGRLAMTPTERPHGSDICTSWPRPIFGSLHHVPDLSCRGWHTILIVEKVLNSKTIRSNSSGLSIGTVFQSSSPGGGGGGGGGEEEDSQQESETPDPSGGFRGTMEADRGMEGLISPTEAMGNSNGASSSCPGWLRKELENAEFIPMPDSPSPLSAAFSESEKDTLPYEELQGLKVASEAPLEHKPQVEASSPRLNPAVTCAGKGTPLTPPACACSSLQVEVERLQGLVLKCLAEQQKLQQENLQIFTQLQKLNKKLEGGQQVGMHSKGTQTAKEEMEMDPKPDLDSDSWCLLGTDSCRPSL
As to conditions: at 0.1 µM.

Inhibition data for one compound are collected here from ChEMBL document CHEMBL1961873, “Compounds: GSK PKIS; Assays: Nanosyn kinase panel” (2012).

Chain of Casein kinase II subunit alpha (Homo sapiens) (P68400 whole entry, looked up): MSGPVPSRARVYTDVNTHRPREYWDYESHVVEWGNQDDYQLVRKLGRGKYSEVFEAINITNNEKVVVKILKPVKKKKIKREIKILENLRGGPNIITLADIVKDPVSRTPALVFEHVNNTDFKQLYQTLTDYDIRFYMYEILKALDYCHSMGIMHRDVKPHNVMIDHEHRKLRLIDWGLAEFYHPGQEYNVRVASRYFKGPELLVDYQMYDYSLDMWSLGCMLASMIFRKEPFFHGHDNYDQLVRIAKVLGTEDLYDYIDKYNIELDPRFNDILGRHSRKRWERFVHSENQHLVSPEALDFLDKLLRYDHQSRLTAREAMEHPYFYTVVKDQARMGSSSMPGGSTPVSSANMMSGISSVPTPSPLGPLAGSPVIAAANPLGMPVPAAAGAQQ
Chain of Sphingosine kinase 1 (Homo sapiens) (Q9NYA1 whole entry): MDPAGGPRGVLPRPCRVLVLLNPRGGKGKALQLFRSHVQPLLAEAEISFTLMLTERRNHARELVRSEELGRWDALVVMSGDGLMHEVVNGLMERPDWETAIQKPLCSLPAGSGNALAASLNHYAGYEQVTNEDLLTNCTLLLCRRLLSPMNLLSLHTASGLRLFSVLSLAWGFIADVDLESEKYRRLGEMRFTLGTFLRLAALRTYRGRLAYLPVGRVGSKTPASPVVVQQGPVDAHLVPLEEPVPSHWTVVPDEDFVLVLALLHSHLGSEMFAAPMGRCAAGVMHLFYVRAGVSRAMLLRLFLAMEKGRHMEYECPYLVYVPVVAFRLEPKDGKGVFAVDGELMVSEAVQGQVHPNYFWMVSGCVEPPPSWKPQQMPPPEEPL

One may read the inhibition as the relative decrease from the control value, in per cent. Take `CC1=C(C(=O)Nc2ccc3[nH]nc(C)c3c2)C(c2ccc(C(F)(F)F)cc2)CC(=O)N1` (stereo not given): the inhibition is -1.2% in [1]; -0.06% in [2]; -2.04% in [3]; 1.79% in test [4]; 2.97% in test [5]; 3.27% in test [6]. Besides, the inhibition in test [7] is -5.37%; in [8], 2.18%; in test [9], 0.69%; in [10] it was 0.85%; in test [11], 2.46%; in test [12], 1.56%. Also, the inhibition is 2.57% in [13]; 3.16% in [14]; 3.29% in test [15]; 1.24% in test [16]; -1.35% in test [17]; 3.34% in test [18]. Besides, the inhibition in [19] turned out to be 2.74%; in test [20], 1.92%.
